In PubChem BioAssay (NCI) one finds growth data, which are given here for 12 molecules.

The panel holds about 83,000 compounds, 20% with a hit somewhere; the sample as a whole holds those more often.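 Step 1: grow cells in 96-well plates. Step 2: add test compound at a single concentration. Step 3: incubate 48 h. Step 4: record percent growth.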 Active and inactive are the calls of the source. How the source made its calls: active means growth percent below 10; inactive means the rest.

The test concerns HL-60(TB) leukemia. As to the kind of experiment: NCI-60 one-dose screen, 48 h (100 = growth as untreated, 0 = no growth, -100 = all killed). To be noted: 10 µM unless noted.
Take `N#Cc1c(NC(=O)c2ccccc2C(F)(F)F)sc2c1CCC(=O)C2`: the growth is 3.87% (active). For `COc1ccc(NC(=O)Nc2ccc3c(ccn3C(=O)c3cccc(F)c3)c2)cc1` the value was 85.2% (inactive). With `Cc1ccc(NC(=O)c2ccc(CN3CCOCC3)c(C(F)(F)F)c2)cc1Oc1ccc(-c2[nH]nc3ncnc(N)c23)cc1`, the growth is 80.9% (inactive).

As to `CC(=O)Oc1ccccc1C(=O)Nc1ccc(C(=O)/C=C/c2cccs2)cc1`, the growth was 103% (inactive).

As to `Nc1ncc(-c2ccc3ncnc(Nc4cccc(Cl)c4F)c3c2)cn1`, the growth is 90.5% (inactive). In the case of `CS(=O)(=O)c1ncc(-c2ccccc2)cn1`, the growth was 103% (inactive).

Turning to `CCN(CC)c1ccc2cc(C(=O)NCCOCCOCCOCCn3cc(CCC(=O)Nc4ccc(C(=O)c5ccc(NC(=O)OC(C)(C)C)cc5)cc4)nn3)c(=O)oc2c1`, the growth was 37% (inactive). Consider `O=C(CCCCCCN1CC(=O)N2[C@@H](c3ccccc3)c3[nH]c4ccccc4c3C[C@H]2C1=O)NO`, for which the growth is 28.5% (inactive). For `CC[C@@H](CO)Nc1ccc2ncc(C#Cc3cncc(C(=O)Nc4ccc(CN5CCN(C)CC5)c(C(F)(F)F)c4)c3)n2n1`, the growth was -27.3% (active). As to `CC1(C)CC[C@]23CC[C@]4(C)[C@H](CC[C@@H]5[C@@]6(C)CCCN(CO)C(C)(C)[C@@H]6CC[C@]54C)[C@H]2[C@H]1OC3`, the growth was 36.6% (inactive). For the molecule `COc1ccc(-c2cc(-c3ccc(Cl)cc3)c(C#N)c(=O)n2Cc2ccc(C(=O)O)cc2)cc1`, the growth is 92.1% (inactive). Take `C[C@@H]1CN(c2ccc3ncc(C#Cc4cncc(C(=O)Nc5ccc(CN6CCN(C)CC6)c(C(F)(F)F)c5)c4)n3n2)C[C@H](C)O1`: the growth is -30.7% (active).
